# Assay results reported in PubChem BioAssay (EPA / NIEHS).
# Activity calls are given as the source filed them. The calls were made as follows: active = hit-call score of the fitted dose curve at least 0.9, where 1 is the maximum; inactive = score below 0.9.
# What was measured:
# Conditions in all cases: primary human HUVEC with PBMC; actives raise or lower the signal
# [1] = read-out: Tissue Factor, F3 (gene 2152); assay: BSK_LPS_TissueFactor: BioMAP Diversity Plus: LPS Assay for Tissue Factor Biomarker Activity (AID 2283084)
# Outline: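 Read-out: CD142 ELISA, 24 h. System: LPS-driven human endothelial/PBMC co-culture. Analysis: up- or down-signal fitted against DMSO.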
# [2] = read-out: Tumor necrosis factor (Homo sapiens) (UniProt P01375); assay: BSK_LPS_TNFa: BioMAP Diversity Plus: LPS Assay for Tumour Necrosis Factor alpha (TNFa) Biomarker Activity (AID 2283085);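 as to AC50: TNFa protein level quantified by ELISA in the co-culture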
# Outline: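 ELISA-based TNFa endpoint in a human endothelial–PBMC co-culture sampled 24 h post-exposure. Curves were fitted in both directions using DMSO as baseline of activity.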
# [3] = read-out: Vascular cell adhesion molecule 1 (VCAM1), VCAM1 (gene 7412); assay: BSK_LPS_VCAM1: BioMAP Diversity Plus: LPS Assay for Vascular cell adhesion molecule 1 (VCAM1) Biomarker Activity (AID 2283086)
# Outline: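 Measured by ELISA: VCAM-1 in LPS-activated HUVEC/PBMC co-cultures 24 h after treatment. Values reflect bidirectional fitting with DMSO as baseline.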
# CD38, CD38 (gene 952) = assay: BSK_SAg_CD38: BioMAP Diversity Plus: SAg Assay for CD38 Biomarker Activity (AID 2283087)
# Outline: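 Measures CD38 on a human endothelial/PBMC co-culture driven by SEB and TSST-1, 24 h after compound exposure, using ELISA with fluorescence detection; DMSO defines baseline for bidirectional curve fitting.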
# CD40, CD40 (gene 958) = assay: BSK_SAg_CD40: BioMAP Diversity Plus: SAg Assay for CD40 Biomarker Activity (AID 2283088)
# Outline: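 Endpoint derived by fitting increases or decreases versus DMSO controls. CD40 is detected by fluorescence ELISA in a human vascular co-culture of endothelium and PBMC at 24 h.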
# CD69, CD69 (gene 969) = assay: BSK_SAg_CD69: BioMAP Diversity Plus: SAg Assay for CD69 Biomarker Activity (AID 2283089)
# Outline: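 Endothelial/PBMC co-culture; chemical added; 24 h incubation; CD69 ELISA with fluorescence detection; bidirectional fit vs DMSO.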
# [4] = read-out: Monocyte Chemoattractant Protein-1 (MCP1), CCL2 (gene 6347); assay: BSK_SAg_MCP1: BioMAP Diversity Plus: SAg Assay for Monocyte Chemoattractant Protein-1 (MCP1) Biomarker Activity (AID 2283090)
# Outline: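 Values derive from bidirectional fitting of ELISA-measured MCP1 against DMSO controls. Readings were taken 24 h after dosing human vascular endothelial cells co-cultured with peripheral blood mononuclear cells under superantigen stimulation.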
# [5] = read-out: E-selectin (Homo sapiens) (UniProt P16581); assay: BSK_SAg_Eselectin: BioMAP Diversity Plus: SAg Assay for Eselectin Biomarker Activity (AID 2283091)
# Outline: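 Endpoint values derive from bidirectional fitting relative to DMSO, using ELISA-measured E-selectin in a human vascular co-culture (umbilical vein endothelium plus PBMC) sampled 24 h after dosing.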
# [6] = read-out: Macrophage colony-stimulating factor (MCSF), CSF1 (gene 1435); assay: BSK_LPS_MCSF: BioMAP Diversity Plus: LPS Assay for Macrophage colony-stimulating factor (MCSF) Biomarker Activity (AID 2283083)
# Outline: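 Bidirectional fit versus DMSO of ELISA-measured M-CSF in co-cultured human umbilical vein endothelial cells and PBMC, sampled 24 h after dosing.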
# [7] = read-out: Monokine induced gamma interferon (MIG), CXCL9 (gene 4283); assay: BSK_SAg_MIG: BioMAP Diversity Plus: SAg Assay for Monokine induced gamma interferon (MIG) Biomarker Activity (AID 2283092)
# Outline: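 Measures CXCL9 protein by ELISA in a human vascular primary-cell co-culture (umbilical vein endothelium with PBMC) 24 h after chemical addition. Activity is scored up or down from the DMSO control.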
# Sequence of Tumor necrosis factor (Homo sapiens) (P01375 whole entry, looked up): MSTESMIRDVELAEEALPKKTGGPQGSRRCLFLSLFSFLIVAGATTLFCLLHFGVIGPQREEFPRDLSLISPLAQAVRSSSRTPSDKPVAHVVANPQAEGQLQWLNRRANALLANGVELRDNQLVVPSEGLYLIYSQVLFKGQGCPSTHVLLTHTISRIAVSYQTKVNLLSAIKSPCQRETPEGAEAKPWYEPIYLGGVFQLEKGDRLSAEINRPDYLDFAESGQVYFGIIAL
# Sequence of E-selectin (Homo sapiens) (P16581 whole entry, looked up): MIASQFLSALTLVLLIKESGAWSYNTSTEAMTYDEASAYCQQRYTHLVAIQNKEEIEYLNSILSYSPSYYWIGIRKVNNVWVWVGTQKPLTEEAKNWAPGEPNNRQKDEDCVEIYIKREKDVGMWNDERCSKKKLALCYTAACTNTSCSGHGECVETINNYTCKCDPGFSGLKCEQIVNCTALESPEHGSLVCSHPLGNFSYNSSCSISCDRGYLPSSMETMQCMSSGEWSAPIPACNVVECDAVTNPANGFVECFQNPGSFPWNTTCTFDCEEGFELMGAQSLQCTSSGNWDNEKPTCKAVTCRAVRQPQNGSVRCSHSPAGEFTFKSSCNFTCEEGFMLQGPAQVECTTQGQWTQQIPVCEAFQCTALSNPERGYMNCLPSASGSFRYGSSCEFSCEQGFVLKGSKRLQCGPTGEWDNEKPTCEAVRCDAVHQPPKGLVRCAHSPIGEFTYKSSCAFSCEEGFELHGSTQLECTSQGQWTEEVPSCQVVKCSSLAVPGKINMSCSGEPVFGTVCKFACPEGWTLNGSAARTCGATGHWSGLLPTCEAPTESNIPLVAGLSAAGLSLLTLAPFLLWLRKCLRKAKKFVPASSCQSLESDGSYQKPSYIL
compound,measurement,setting,value
Cn1c(=O)c2c(ncn2C)n(C)c1=O,outcome,[1],inactive
same,outcome,[2],inactive
same,outcome,[3],inactive
same,outcome,"CD38, CD38 (gene 952)",inactive
same,outcome,"CD40, CD40 (gene 958)",inactive
same,outcome,"CD69, CD69 (gene 969)",inactive
same,outcome,[4],inactive
same,outcome,[5],inactive
O=P(OC(CCl)CCl)(OC(CCl)CCl)OC(CCl)CCl,outcome,[6],inactive
same,outcome,[1],inactive
same,outcome,[2],inactive
same,outcome,[3],inactive
same,AC50,"CD38, CD38 (gene 952)",30 µM (active)
same,AC50,"CD40, CD40 (gene 958)",20 µM (active)
same,AC50,[4],23.4 µM (active)
same,AC50,[5],20 µM (active)
O=C(NS(=O)(=O)/C=C/c1ccccc1)c1ccc(F)cc1Cl,outcome,[6],inactive
same,outcome,[1],inactive
same,outcome,[2],inactive
same,outcome,[3],inactive
same,outcome,"CD38, CD38 (gene 952)",inactive
same,AC50,"CD40, CD40 (gene 958)",9.37 µM (active)
same,outcome,[4],inactive
same,outcome,[7],inactive
CC(O)CN(CCN(CC(C)O)CC(C)O)CC(C)O (stereo not drawn),outcome,[1],inactive
same,outcome,[2],inactive
same,outcome,[3],inactive
same,outcome,"CD38, CD38 (gene 952)",inactive
same,outcome,"CD40, CD40 (gene 958)",inactive
same,outcome,"CD69, CD69 (gene 969)",inactive
same,outcome,[4],inactive
CCn1nc(Cc2ccccc2)cc1C1CCN(C[C@H]2C[C@H](N(C)[C@@H](C(=O)O)C(C)C)C[C@@H]2c2cccc(F)c2)CC1,outcome,[6],inactive
same,outcome,[1],inactive
same,outcome,[2],inactive
same,outcome,[3],inactive
same,outcome,"CD38, CD38 (gene 952)",inactive
same,outcome,"CD40, CD40 (gene 958)",inactive
same,outcome,[4],inactive
same,outcome,[5],inactive
same,outcome,[7],inactive
Nc1ccc(Nc2ccccc2)cc1,AC50,[6],8.31 µM (active)
same,outcome,[1],inactive
same,AC50,[2],20000 nM (active)
same,AC50,[3],7.32 µM (active)
same,AC50,"CD38, CD38 (gene 952)",3.97 µM (active)
same,AC50,"CD40, CD40 (gene 958)",3.97 µM (active)
same,AC50,[4],9.88 µM (active)
same,AC50,[5],2.72 µM (active)
CC(C)=CCCC(C)=CC=O,outcome,[6],inactive
same,outcome,[1],inactive
same,outcome,[2],inactive
same,AC50,[3],33.7 µM (active)
same,outcome,"CD38, CD38 (gene 952)",inactive
same,outcome,"CD40, CD40 (gene 958)",inactive
same,outcome,[4],inactive
same,outcome,[7],inactive
Oc1ccc2c(c1)-c1ccccc1C2,outcome,[6],inactive
same,outcome,[1],inactive
same,AC50,[2],334 nM (active)
same,outcome,[3],inactive
same,outcome,"CD38, CD38 (gene 952)",inactive
same,AC50,"CD40, CD40 (gene 958)",24.8 µM (active)
same,outcome,[4],inactive
same,outcome,[5],inactive
CC(C)(O)c1coc(S(=O)(=O)NC(=O)Nc2c3c(cc4c2CCC4)CCC3)c1,outcome,[1],inactive
same,AC50,[2],405 nM (active)
same,outcome,[3],inactive
same,outcome,"CD38, CD38 (gene 952)",inactive
same,outcome,"CD40, CD40 (gene 958)",inactive
same,outcome,"CD69, CD69 (gene 969)",inactive
same,outcome,[4],inactive
same,outcome,[5],inactive
CC1(C)C(=O)N(Br)C(=O)N1Br,outcome,[1],inactive
same,outcome,[2],inactive
same,outcome,[3],inactive
same,outcome,"CD38, CD38 (gene 952)",inactive
same,outcome,"CD40, CD40 (gene 958)",inactive
same,outcome,"CD69, CD69 (gene 969)",inactive
same,outcome,[4],inactive
CCC(C)(C)C(=O)O[C@H]1C[C@@H](C)C=C2C=C[C@H](C)[C@H](CC[C@@H]3C[C@@H](O)CC(=O)O3)[C@H]21,AC50,[6],35 µM (active)
same,outcome,[1],inactive
same,AC50,[2],363 nM (active)
same,AC50,[3],25.4 µM (active)
same,AC50,"CD38, CD38 (gene 952)",24.9 µM (active)
same,AC50,"CD40, CD40 (gene 958)",3.99 µM (active)
same,AC50,[4],20 µM (active)
same,AC50,[5],0.149 µM (active)
same,outcome,[7],inactive
COc1ccc(/C=C/S(=O)(=O)NC(=O)c2ccc(C)cc2Cl)cc1,outcome,[1],inactive
same,outcome,[2],inactive
same,outcome,[3],inactive
same,outcome,"CD38, CD38 (gene 952)",inactive
same,AC50,"CD40, CD40 (gene 958)",4.18 µM (active)
same,outcome,"CD69, CD69 (gene 969)",inactive
same,outcome,[4],inactive
same,outcome,[5],inactive
same,outcome,[7],inactive
CCCCC(CC)COC(=O)CCCCCCCCC(=O)OCC(CC)CCCC (stereo not drawn),outcome,[1],inactive
same,outcome,[2],inactive
same,outcome,[3],inactive
same,outcome,"CD38, CD38 (gene 952)",inactive
same,outcome,"CD40, CD40 (gene 958)",inactive
same,outcome,"CD69, CD69 (gene 969)",inactive
same,outcome,[4],inactive
CC(C)CCCCCCCOC(=O)CCCCC(=O)OCCCCCCCC(C)C,outcome,[1],inactive
same,outcome,[2],inactive
same,outcome,[3],inactive
same,outcome,"CD38, CD38 (gene 952)",inactive
same,outcome,"CD40, CD40 (gene 958)",inactive
same,outcome,"CD69, CD69 (gene 969)",inactive
same,outcome,[4],inactive
same,outcome,[5],inactive
same,outcome,[7],inactive
CCNc1ccccc1,outcome,[6],inactive
same,outcome,[1],inactive
same,outcome,[2],inactive
same,outcome,[3],inactive
same,outcome,"CD38, CD38 (gene 952)",inactive
same,outcome,"CD40, CD40 (gene 958)",inactive
same,outcome,[4],inactive
same,outcome,[7],inactive
CCN(C(=O)c1cc(C)cc(OC[C@H](C)Nc2ccncc2)c1)C(C)C,outcome,[1],inactive
same,outcome,[2],inactive
same,outcome,[3],inactive
same,outcome,"CD38, CD38 (gene 952)",inactive
same,outcome,"CD40, CD40 (gene 958)",inactive
same,outcome,"CD69, CD69 (gene 969)",inactive
same,outcome,[4],inactive
O=C1OC(=O)C2C3C=CC(C3)C12 (stereo not drawn),outcome,[6],inactive
same,outcome,[1],inactive
same,outcome,[2],inactive
same,outcome,[3],inactive
same,outcome,"CD38, CD38 (gene 952)",inactive
same,outcome,"CD40, CD40 (gene 958)",inactive
same,outcome,[4],inactive
same,outcome,[5],inactive
CC(C)=CCC/C(C)=C\CO,outcome,[1],inactive
same,outcome,[2],inactive
same,outcome,"CD38, CD38 (gene 952)",inactive
same,outcome,"CD40, CD40 (gene 958)",inactive
same,outcome,"CD69, CD69 (gene 969)",inactive
same,outcome,[4],inactive
same,outcome,[7],inactive
CC[C@H](C)C(=O)O[C@H]1C[C@@H](C)C=C2C=C[C@H](C)[C@H](CC[C@@H]3C[C@@H](O)CC(=O)O3)[C@H]21,outcome,[1],inactive
same,AC50,[2],33500 nM (active)
same,AC50,[3],30.8 µM (active)
same,AC50,"CD38, CD38 (gene 952)",29.8 µM (active)
same,AC50,"CD40, CD40 (gene 958)",12.5 µM (active)
same,AC50,[4],33.7 µM (active)
C[C@](N)(Cc1ccc(O)c(O)c1)C(=O)O,outcome,[1],inactive
same,outcome,[2],inactive
same,outcome,[3],inactive
same,outcome,"CD38, CD38 (gene 952)",inactive
same,outcome,"CD40, CD40 (gene 958)",inactive
same,outcome,[4],inactive
same,outcome,[5],inactive
COC(=O)CC(=O)OC,outcome,[1],inactive
same,outcome,[2],inactive
same,outcome,[3],inactive
same,outcome,"CD38, CD38 (gene 952)",inactive
same,outcome,"CD40, CD40 (gene 958)",inactive
same,outcome,[4],inactive
same,outcome,[7],inactive
C=CCCCCCCCCC(=O)O,outcome,[1],inactive
same,AC50,[2],740 nM (active)
same,outcome,[3],inactive
same,outcome,"CD38, CD38 (gene 952)",inactive
same,outcome,"CD40, CD40 (gene 958)",inactive
same,outcome,"CD69, CD69 (gene 969)",inactive
same,outcome,[4],inactive
same,outcome,[7],inactive
CCCCCCCCO,outcome,[1],inactive
same,outcome,[2],inactive
same,outcome,[3],inactive
same,outcome,"CD38, CD38 (gene 952)",inactive
same,outcome,"CD40, CD40 (gene 958)",inactive
same,outcome,[4],inactive
same,outcome,[7],inactive
